Experimental data as given in PubChem BioAssay (NCI).
The panel holds about 83,000 compounds, 20% with a hit somewhere; the sample as a whole holds those more often.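 Cell lines were cultured in 96-well plates, exposed to a single compound concentration, and assessed for percent growth 48 hours later.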 Active and inactive are the calls of the source. The calls were made as follows: active = growth percent below 10; inactive = the rest.

Tested on: MDA-MB-468 breast
Experiment: NCI-60 one-dose screen, 48 h (100 = growth as untreated, 0 = no growth, -100 = all killed)
Conditions: 10 µM unless noted

| SMILES | growth |
| --- | --- |
| CC[C@H](NC(=O)[C@H]1CCCCN1C)C(=O)N(C)[C@H](C[C@@H](OC(C)=O)c1nc(C(=O)N[C@@H](Cc2ccccc2)C[C@H](C)C(=O)O)cs1)C(C)C | 17.6% (inactive) |
| CCCCCCCCOC(=O)CCN1CC1 | 100% (inactive) |
| NC(=O)C(Br)c1ccccc1 (stereo unspecified) | 57.5% (inactive) |
| CCC(Br)(CC)C(=O)NC(N)=O | 97.7% (inactive) |
| CCn1nccc1NC(=O)C(=O)c1cn(Cc2ccc(F)cc2)c2cccc(OC)c12 | 102% (inactive) |
| O=C1CCC2(O)[C@@H]3Cc4ccc(O)c5c4[C@]2(CCN3Cc2ccoc2)C1O5 (stereo partly specified) | 97.3% (inactive) |
| COc1ccc(/C=C\c2cc(OC)c(OC)c(OC)c2)cc1NS(=O)(=O)c1ccc(Cl)cc1 | 42.2% (inactive) |
| CCCCCCCCCCCCCC[P+](CCCCCC)(CCCCCC)CCCCCC | -88.3% (active) |
| CCN(CC)CCOC(=O)C(OC(C)C)(c1ccccc1)c1ccccc1 | 95.1% (inactive) |
| Clc1cc(N2CC2)nc(N2CC2)n1 | 9.71% (active) |
| O=C(Nc1ccc(S(=O)(=O)F)cc1)Oc1ccccc1 | 97.6% (inactive) |
| O=S(=O)(F)c1ncnc2nc[nH]c12 | 96.1% (inactive) |
| Cc1cc(N)ccc1N | 86.4% (inactive) |
| C[C@]12CC[C@@H]3c4ccc(Oc5nc(N6CC6)nc(N6CC6)n5)cc4CC[C@H]3[C@@H]1CCC2=O | 30.4% (inactive) |
| COC(=O)[C@@H](C)C[C@H](Cc1ccccc1)NC(=O)c1csc([C@@H](C[C@H](C(C)C)N(C)C(=O)[C@@H](NC(=O)[C@H]2CCCCN2C)C2CC2)OC(C)=O)n1 | 0.846% (active) |
| CC(N)Cc1ccc(O)cc1 (stereo unspecified) | 107% (inactive) |
| O=S(=O)(O)c1ccc(-c2ccc([As](=O)(O)O)cc2)cc1 | 105% (inactive) |
| Cc1cc(N(CCCl)CCCl)ccc1/C=N\NC(=O)c1ccncc1 | -45.6% (active) |
| COc1ccc(C(C#N)C(C)=O)cc1 (stereo unspecified) | 106% (inactive) |
| CC(=O)c1ccc(C(=O)NCC2CCC3(CC2)OOC2(CCCCC2)OO3)cc1 | 65.7% (inactive) |
| CC(=O)Nc1ccc(C=C2C(=O)NC(=O)NC2=O)cc1 | 115% (inactive) |

| SMILES | growth |
| --- | --- |
| CCCCCCCC[n+]1ccc2ccccc2c1 | 8.79% (active) |
| COC[CH2][Hg][C]#[C][Hg][CH2]COC | 110% (inactive) |
| O=C(O)c1[nH]c(=O)[nH]c(=O)c1F | 107% (inactive) |
| Oc1cc(Cl)ccc1Oc1ccc(Cl)cc1Cl | 7% (active) |
| c1ccc([As]=[As]c2ccccc2)cc1 (stereo unspecified) | -55.7% (active) |
| O=[N+]([O-])c1ccc2scc3c4ccccc4nc-3c2c1 | -84.5% (active) |
| Cn1cc(C=O)c2nccnc21 | 98.1% (inactive) |
| C[C@]12CC[C@H]3[C@@H](CCC4=CC(=O)CC[C@@H]43)[C@@H]1CC[C@@H]2OC(=O)N(CCCl)N=O | -22.1% (active) |
| COc1ccc(CN2CCN(Cc3ccccc3)CC2)c(O)c1 | 75.5% (inactive) |
| N#[N+]c1cnc([O-])[nH]c1=O | 88.4% (inactive) |
| CC(=O)OC[C@]1(C)C=C2C(=O)[C@](C)(O)C3(CC3)C(C)=C2[C@H]1O | -71.7% (active) |
| N#CCC(=O)c1ccccc1 | 6.35% (active) |
| CC(C)=CCc1c2c(c(O)c3c1O[C@]14C(=C[C@@H]5C[C@H]1C(C)(C)O[C@@]4(C/C=C(/C)C(=O)O)C5=O)C3=O)C=CC(C)(C)O2 | -80.8% (active) |
| CO/N=C1\CC[C@]2(C)[C@H]3CC[C@]4(C)C(=O)CC[C@H]4[C@@H]3C[C@@H]3SC(N)=N[C@@]32C1 | 88.8% (inactive) |
| CC[C@H](C)[C@H](NC(=O)C12C3C4C1C1C2C3C41NC(C)=O)C(=O)N(C)[C@H](C[C@@H](OC(C)=O)c1nc(C(=O)N[C@@H](Cc2ccccc2)C[C@H](C)C(=O)OC)cs1)C(C)C (stereo partly specified) | 11.5% (inactive) |
| O=[N+]([O-])c1cc(Br)c(O)c(Br)c1 | 99.4% (inactive) |
| C[C@]12C[C@H](O)[C@H]3[C@@H](CCC4=CC(=O)CC[C@@]43C)[C@@H]1CC[C@@H]2O | 99.7% (inactive) |
| CC(=O)C1C(=O)N(C)C(=O)N(C)C1=O | 104% (inactive) |
| C=C1[C@@H](C)[C@H]2[C@H](Cc3ccccc3)NC(=O)[C@]23[C@@H](O)/C=C/[C@@](C)(O)C(=O)[C@@H](C)C/C=C/[C@H]3[C@@H]1O | -39% (active) |
| CO[C@H](C(=O)O)[C@@H]1Cc2cc3cc(OC4CC(OC5CC(O)C(O)C(C)O5)C(O)C(C)O4)c(C)c(O)c3c(O)c2C(=O)[C@H]1OC1CC(OC2CC(OC3CC(C)(O)C(O)C(C)O3)C(O)C(C)O2)C(O)C(C)O1 (stereo partly specified) | -16.7% (active) |
